An excerpt weighted towards active compounds, which were near 3% of everything screened.
Tau fibril ThT: tau fibrillization inhibition (ThT binding); recombinant tau K18 P301L, heparin-induced fibrillization, ThT fluorescence; P10636; 270,000 tested, 2.1% active; Potency, µM (titrated, usually from 57.4 µM), inactives show at the top dose activity, negative = inhibition, usual class: inhibitors; note: nearly all actives have a fitted effect of over 55% in size
Target sequence (P10636 561-689 P618L limits assumed): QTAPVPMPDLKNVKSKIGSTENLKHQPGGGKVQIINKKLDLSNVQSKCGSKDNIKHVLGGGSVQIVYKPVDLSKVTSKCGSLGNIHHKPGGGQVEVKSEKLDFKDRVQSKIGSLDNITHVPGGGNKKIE
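In this qHTS, human K18 P301L tau is incubated with compound and heparin for 6 hr at 37 C, and Thioflavin T fluorescence then reports fibril load.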
TR SRC2 fluor cs: alters Texas Red total fluorescence, flagging assay interference; TRb/SRC2 Texas Red total fluorescence interference; Potency, µM (titrated, usually from 106 µM), for the others: at the top dose fluorescence change, negative = quenching; 280,000 tested, 0.29% active; AID 1479; active = well fitted curve in either direction with a large enough effect; inconclusive = small, poorly fitted or top-dose-only effect
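Flags fluorescent or light-absorbing compounds by total fluorescence, S + 2P, at 555 nm excitation and 632 nm emission. Mixture: 20 nM Texas Red SRC2 peptide, 0.6 uM human TRb LBD, 1 uM T3, 5% DMSO; compound exposure 5 h at ambient temperature.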
Tau fibril FP: blocks human tau fibril formation measured by polarization; K18 P301L tau heparin fibrillization, Alexa594 FP, 6 h; Potency, µM (series often up to 57.7 µM), inactives show at the top dose activity, negative = inhibition, hits mostly inhibitors; 280,000 tested, 0.39% active; AID 1468; note: nearly all actives have a fitted effect of over 55% in size
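Human tau K18 […] P301L fragment, 15 uM unlabeled plus 0.24 uM Alexa 594-labeled tau (final), with compound and 20 uM heparin in 100 mM sodium acetate pH 7; 6 hr at 37 C, then Alexa 594 FP read.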
TRb-SRC2 inh: TRbeta-SRC2 interaction inhibition; TRbeta-SRC2 peptide binding, fluorescence polarization; receptor liganded with 1 µM T3; Potency, µM (doses to about 106 µM), for the others: at the top dose activity change, negative = inhibition, usual class: inhibitors; 280,000 tested, 0.065% active; AID 1469;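 note: plate controls were bound peptide for no effect and peptide without receptor for full effect; nearly all actives have a fitted effect of over 50% in size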
Target sequence (P10828 whole entry, looked up): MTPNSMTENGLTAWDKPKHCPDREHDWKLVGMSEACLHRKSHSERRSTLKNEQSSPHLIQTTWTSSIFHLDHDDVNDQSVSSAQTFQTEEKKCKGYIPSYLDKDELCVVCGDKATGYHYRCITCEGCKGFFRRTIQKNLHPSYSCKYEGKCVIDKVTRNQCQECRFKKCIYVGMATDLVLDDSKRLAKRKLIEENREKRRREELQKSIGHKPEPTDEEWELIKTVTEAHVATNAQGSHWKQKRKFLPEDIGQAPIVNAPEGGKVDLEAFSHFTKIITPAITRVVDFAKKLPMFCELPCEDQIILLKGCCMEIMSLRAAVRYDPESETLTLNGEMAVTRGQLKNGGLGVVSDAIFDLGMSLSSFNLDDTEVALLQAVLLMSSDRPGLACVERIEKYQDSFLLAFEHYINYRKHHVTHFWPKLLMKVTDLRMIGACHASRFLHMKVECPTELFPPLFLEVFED
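Read-out is fluorescence polarization (555 nm excitation, 632 nm emission) of a Texas Red SRC2 coactivator peptide; loss of signal reflects blocked binding to human TRb ligand-binding domain in the presence of 1 uM T3.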
Tau fluor cs: counter-screen for tau fibril formation inhibitors. 280,000 tested, 0.93% active. Potency, µM (doses to about 57.7 µM), inactives show at the highest dose activity change, negative = decrease. tau K18 P301L (four-repeat tau fragment) Alexa594 fluorescence, heparin fibrillization; note: nearly all actives have a fitted effect of over 55% in size
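Human K18 P301L tau (15 uM unlabeled plus 0.24 uM Alexa 594-labeled, final) in 100 mM sodium acetate pH 7 was mixed with compound and 20 uM heparin and incubated 6 hr at 37 C.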
Numbers without * were called inactive; [ ] = dose if it differs, or a comment. Unless noted, calls come from the whole dose curve; as a rule, active = well fitted curve in the direction sought with a large enough effect; inconclusive = small, poorly fitted or top-dose-only effect, or another doubt; inactive = no such curve, though single readings can be large; an effect the other way counts as inactive or inconclusive. Unless noted, % is set by controls: 0 for no effect and ±100 for the full control effect; potency is the fitted concentration of half-maximal effect.

How did CO[C@H]1COC(=O)C/C=C\[C@H](C)[C@@H](OC)COC(=O)[C@H](C)COC(=O)C/C=C\[C@@H]1C do in these assays?
Tau fibril ThT: -11%[11.5 µM]; TR SRC2 fluor cs: 2%[11.2 µM]; Tau fibril FP: 0%[11.6 µM]; TRb-SRC2 inh: -4%[11.2 µM]; Tau fluor cs: -8%[11.6 µM]

How did CCc1ccc(-c2csc3[n+]2CCN3C(C)=O)cc1 do in these assays?
Tau fibril ThT: 25µM*; TR SRC2 fluor cs: 2%; Tau fibril FP: inconclusive; TRb-SRC2 inh: -4%; Tau fluor cs: -20%

Results for Cc1ccc(CNC(=O)CSc2nc3c(sc4ccccc43)c(=O)n2CCCOC(C)C)cc1 ?
Tau fibril ThT: 1%; TR SRC2 fluor cs: -5%; Tau fibril FP: -14%; TRb-SRC2 inh: 4%; Tau fluor cs: -7%

Results for COc1ccc(N2C(=O)C(Cl)=C(N3CCCC(C)C3)C2=O)cc1 (configuration not stated) ?
Tau fibril ThT: 16µM*; TR SRC2 fluor cs: 1%; Tau fibril FP: 28µM*; TRb-SRC2 inh: 8%; Tau fluor cs: inconclusive

Results for CN(C)S(=O)(=O)Oc1cccc(C(=O)Nc2ccc(Cl)c(Cl)c2)c1 ?
Tau fibril ThT: 1%; TR SRC2 fluor cs: 3%; Tau fibril FP: 20µM*; TRb-SRC2 inh: -3%; Tau fluor cs: inconclusive

What do the screens show for `O=C(N/N=C1/C(=O)c2cccc3cccc1c23)c1ccc(Cl)cc1`?
Tau fibril ThT: 4.5µM*; TR SRC2 fluor cs: -3%; Tau fibril FP: 9%; TRb-SRC2 inh: -7%; Tau fluor cs: -19%

Results for CC1CCC(NC(=O)C2(C)Cc3ccccc3C(=O)N2Cc2ccc(F)cc2)CC1 (configuration not stated) ?
Tau fibril ThT: 0%; TR SRC2 fluor cs: -1%; Tau fibril FP: -8%; TRb-SRC2 inh: 1%; Tau fluor cs: -11%

Results for Cc1n[nH]c(C)c1S(=O)(=O)N(CC(=O)NCc1ccccc1Cl)c1ccc(C(C)C)cc1 ?
Tau fibril ThT: -15%; TR SRC2 fluor cs: -1%; Tau fibril FP: -6%; TRb-SRC2 inh: -4%; Tau fluor cs: inconclusive

Results for O=C(NCc1cccs1)C1CCN(C(=O)N2CCOc3ccccc32)CC1 ?
Tau fibril ThT: -11%; TR SRC2 fluor cs: 0.56µM*[quencher]; Tau fibril FP: 14%; TRb-SRC2 inh: -10%; Tau fluor cs: inconclusive

What do the screens show for `COC(=O)NC(CC(C)=O)c1cccc(C)c1` (configuration not stated)?
Tau fibril ThT: -16%[11.5 µM]; TR SRC2 fluor cs: 1%[11.2 µM]; Tau fibril FP: -4%[11.6 µM]; TRb-SRC2 inh: 7%[11.2 µM]; Tau fluor cs: -17%[11.6 µM]

Results for C[C@H]1Cc2c(-c3ccccc3)nc3c(c2CO1)CN(C(=O)NCCc1c[nH]c2ccccc12)CC3 ?
Tau fibril ThT: 2%[11.5 µM]; TR SRC2 fluor cs: 1%[11.2 µM]; Tau fibril FP: 3%[11.6 µM]; TRb-SRC2 inh: 10%[11.2 µM]; Tau fluor cs: -3%[11.6 µM]

Results for CCC/C(=N\OCC)C1=C(O)CC(O)(CC(C)S(=O)(=O)CC)CC1=O (configuration not stated) ?
TR SRC2 fluor cs: 4%[201 µM]; TRb-SRC2 inh: 1%[201 µM]

Results for Cc1ccc(O)c(N)c1 ?
TR SRC2 fluor cs: -1%; TRb-SRC2 inh: 2%

What do the screens show for `C[C@@]12CCC3c4ccc(OS(=O)(=O)O)cc4CCC3C1CCC2O` (some centres not stated)?
Tau fibril ThT: -10%; TR SRC2 fluor cs: -4%; Tau fibril FP: -3%; TRb-SRC2 inh: -1%; Tau fluor cs: -5%

Results for COC1=C(N)C(=O)c2nc(-c3nc(C(=O)O)c(C)c(-c4ccc(OC)c(OC)c4O)c3N)ccc2C1=O ?
Tau fibril ThT: 16µM*; TR SRC2 fluor cs: -5%; Tau fibril FP: inconclusive; TRb-SRC2 inh: -13%; Tau fluor cs: inconclusive

Results for O=C(OC1CCc2ccccc2C1=O)c1ccccc1O (configuration not stated) ?
Tau fibril ThT: 25µM*; TR SRC2 fluor cs: 0%; Tau fibril FP: inconclusive; TRb-SRC2 inh: 3%; Tau fluor cs: inconclusive

How did CCCNC(=O)c1ccc(-n2c(-c3ccccc3)cc3c2CCCCC3)cc1 do in these assays?
Tau fibril ThT: 5%; TR SRC2 fluor cs: 5%; Tau fibril FP: inconclusive; TRb-SRC2 inh: 4%; Tau fluor cs: inconclusive

How did Cn1c(O)c(N=Nc2nc(-c3ccccc3)cs2)c2ccccc21 do in these assays?
Tau fibril ThT: 2µM*; TR SRC2 fluor cs: -1%; Tau fibril FP: -3%; TRb-SRC2 inh: -6%; Tau fluor cs: -21%

Results for O=S1(=O)C=C(Sc2nc3cc(Cl)ccc3o2)c2ccccc21 ?
Tau fibril ThT: inconclusive; TR SRC2 fluor cs: -3%; Tau fibril FP: 25µM*; TRb-SRC2 inh: -2%; Tau fluor cs: 7.1µM*[quencher]

How did O=C(CSCc1cc(=O)c2cc(F)ccc2[nH]1)Nc1ccccc1Cl do in these assays?
Tau fibril ThT: 2%; TR SRC2 fluor cs: -1%; Tau fibril FP: -1%; TRb-SRC2 inh: 6%; Tau fluor cs: -4%

Results for Cc1cc(O)c2c(c1O)C(=O)C(O)=C(O)C2=O ?
Tau fibril ThT: 13µM*; TR SRC2 fluor cs: -3%; Tau fibril FP: 18µM*; TRb-SRC2 inh: -1%; Tau fluor cs: inconclusive

How did C/C(CCN1CCCCc2nc(C)c(C)cc21)=N\O[C@@H](C)CN1CCCc2nc(C)c(C)cc21 do in these assays?
Tau fibril ThT: -10%[11.5 µM]; TR SRC2 fluor cs: 4%[11.2 µM]; Tau fibril FP: -1%[11.6 µM]; TRb-SRC2 inh: 0%[11.2 µM]; Tau fluor cs: -4%[11.6 µM]

Results for CN1C2C=C3C(C#N)=C(N)C(C#N)(C#N)[C@@H](c4cccc(F)c4)[C@@H]3C1CC2 (some centres not stated) ?
Tau fibril ThT: 20µM*; TR SRC2 fluor cs: 14%; Tau fibril FP: inconclusive; TRb-SRC2 inh: -21%; Tau fluor cs: -9%

How did COc1ccccc1NC(=O)c1sc2nc(C)c(C(=O)Nc3ccc(C)cc3C)c(-c3ccco3)c2c1N do in these assays?
Tau fibril ThT: inconclusive; TR SRC2 fluor cs: -2%; Tau fibril FP: -12%; TRb-SRC2 inh: -3%; Tau fluor cs: -21%

Results for CC(C)(C)OC(=O)NCc1ccc(NC(=O)c2nc[nH]c2C(=O)N[C@@H](Cc2ccccc2)C(=O)OC(C)(C)C)cc1 ?
Tau fibril ThT: inconclusive; TR SRC2 fluor cs: -4%; Tau fibril FP: 8.9µM*; TRb-SRC2 inh: -3%; Tau fluor cs: inconclusive

Results for CC1=CC(=O)C2=C(C)CC[C@@H]3[C@@H](OC(=O)[C@H]3C)[C@H]12 ?
TR SRC2 fluor cs: -2%[53 µM]; TRb-SRC2 inh: -3%[53 µM]

What do the screens show for `COc1ccc(OC)c(/C=C2\SC(=S)N(C(C(=O)O)c3ccccc3)C2=O)c1` (configuration not stated)?
Tau fibril ThT: 16µM*; TR SRC2 fluor cs: -1%; Tau fibril FP: -12%; TRb-SRC2 inh: 2%; Tau fluor cs: -15%

Results for C[C@H]1[C@H](C)CC[C@]2(C=O)CC[C@]3(C)C(=CC[C@@H]4[C@@]5(C)C[C@@H](O)[C@H](O)[C@@](C)(CO)[C@@H]5CC[C@]43C)[C@H]12 ?
TR SRC2 fluor cs: 2%; TRb-SRC2 inh: -8%
